# Measured values published in PubChem BioAssay AID1159580 (chemical genetic matrix, 2015).
# About 2,000 (36%) of roughly 5,500 compounds were called active. Roughly 18% stayed inconclusive and do not appear here. This is one part of the list. Values without a mark were called inactive. No stated cut-off is given here; in the data, active means normalized growth mostly below about 0.91 (no sharp cut-off); inconclusive means no clear call, values can overlap the other calls; inactive means mostly above about 0.92.
# Assay: chemical genetic growth profiling, strain panel (AID 1159580);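 further: tested at 20 µM; growth read once vehicle control cultures reached saturation at 30 °C; 1 = growth at the plate median or of vehicle wells; lower values mean less growth of the strain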
# Details: growth OD
smiles,measurement,setting,value
CC(C(=O)O)c1ccc2c(c1)[nH]c1ccc(Cl)cc12 (configuration not stated),normalized growth,"S. cerevisiae deletion strains, locus YJR075W, strain HOC1, hits give low values",1.01
same,normalized growth,"S. cerevisiae deletion strains, locus YKL009W, strain mrt4, hits give low values",0.975
same,normalized growth,"S. cerevisiae deletion strains, locus YKL068W, hits give low values",0.964
same,normalized growth,"S. cerevisiae deletion strains, locus YKL085W, strain MDH1 (second series), hits give low values",0.95
same,normalized growth,"S. cerevisiae deletion strains, locus YKL085W, strain MDH1, hits give low values",0.95
same,normalized growth,"S. cerevisiae deletion strains, locus YKL160W, strain elf1, hits give low values",0.941
same,normalized growth,"S. cerevisiae deletion strains, locus YKL190W, strain CNB1, hits give low values",1.01
same,normalized growth,"S. cerevisiae deletion strains, locus YKR001C, strain vps1, hits give low values",0.937
same,normalized growth,"S. cerevisiae deletion strains, locus YKR026C, strain gcn3, hits give low values",0.983
same,normalized growth,"S. cerevisiae deletion strains, locus YKR091W, strain srl3, hits give low values",0.988
same,normalized growth,"S. cerevisiae deletion strains, locus YLL001W, strain dnm1, hits give low values",1
same,normalized growth,"S. cerevisiae deletion strains, locus YLL026W, hits give low values",0.978
same,normalized growth,"S. cerevisiae deletion strains, locus YLL041C, strain sdh2, hits give low values",1
same,normalized growth,"S. cerevisiae deletion strains, locus YLR027C, strain aat2, hits give low values",0.992
same,normalized growth,"S. cerevisiae deletion strains, locus YLR039C, strain RIC1, hits give low values",0.977
same,normalized growth,"S. cerevisiae deletion strains, locus YLR058C, strain SHM2, hits give low values",1
same,normalized growth,"S. cerevisiae deletion strains, locus YLR102C, strain apc9, hits give low values",0.991
same,normalized growth,"S. cerevisiae deletion strains, locus YLR113W, strain HOG1, hits give low values",0.248 (active)
same,normalized growth,"S. cerevisiae deletion strains, locus YLR221C, strain rsa3, hits give low values",0.986
same,normalized growth,"S. cerevisiae deletion strains, locus YLR258W, strain gsy2, hits give low values",0.976
same,normalized growth,"S. cerevisiae deletion strains, locus YLR262C, strain YPT6 (second series), hits give low values",0.94
same,normalized growth,"S. cerevisiae deletion strains, locus YLR262C, strain YPT6, hits give low values",0.989
same,normalized growth,"S. cerevisiae deletion strains, locus YLR268W, strain sec22, hits give low values",0.992
same,normalized growth,"S. cerevisiae deletion strains, locus YLR320W, strain mms22, hits give low values",0.937
same,normalized growth,"S. cerevisiae deletion strains, locus YLR330W, strain CHS5, hits give low values",0.998
same,normalized growth,"S. cerevisiae deletion strains, locus YLR342W, strain FKS1 (second series), hits give low values",0.987
same,normalized growth,"S. cerevisiae deletion strains, locus YLR342W, strain FKS1, hits give low values",0.966
same,normalized growth,"S. cerevisiae deletion strains, locus YLR357W, strain rsc2, hits give low values",0.923
same,normalized growth,"S. cerevisiae deletion strains, locus YLR370C, strain arc18, hits give low values",0.972
same,normalized growth,"S. cerevisiae deletion strains, locus YLR371W, strain rom2, hits give low values",0.984
same,normalized growth,"S. cerevisiae deletion strains, locus YLR384C, strain iki3, hits give low values",0.964
same,normalized growth,"S. cerevisiae deletion strains, locus YLR418C, strain cdc73, hits give low values",0.962
same,normalized growth,"S. cerevisiae deletion strains, locus YML016C, strain PPZ1, hits give low values",1.01
same,normalized growth,"S. cerevisiae deletion strains, locus YML032C, strain rad52, hits give low values",0.965
same,normalized growth,"S. cerevisiae deletion strains, locus YML120C, strain ndi1, hits give low values",0.985
same,normalized growth,"S. cerevisiae deletion strains, locus YML124C, strain tub3, hits give low values",0.981
same,normalized growth,"S. cerevisiae deletion strains, locus YMR058W, strain fet3, hits give low values",1
same,normalized growth,"S. cerevisiae deletion strains, locus YMR078C, strain ctf18, hits give low values",0.983
same,normalized growth,"S. cerevisiae deletion strains, locus YMR125W, strain sto1, hits give low values",0.969
same,normalized growth,"S. cerevisiae deletion strains, locus YMR129W, hits give low values",0.995
same,normalized growth,"S. cerevisiae deletion strains, locus YMR205C, strain PFK2, hits give low values",0.962
same,normalized growth,"S. cerevisiae deletion strains, locus YMR223W, strain ubp8, hits give low values",0.975
same,normalized growth,"S. cerevisiae deletion strains, locus YMR231W, strain pep5, hits give low values",0.957
same,normalized growth,"S. cerevisiae deletion strains, locus YMR263W, strain SAP30, hits give low values",1.02
same,normalized growth,"S. cerevisiae deletion strains, locus YMR307W, strain GAS1, hits give low values",0.996
same,normalized growth,"S. cerevisiae deletion strains, locus YNL067W, strain RPL9B, hits give low values",1.03
same,normalized growth,"S. cerevisiae deletion strains, locus YNL071W, strain lat1, hits give low values",0.982
same,normalized growth,"S. cerevisiae deletion strains, locus YNL128W, strain TEP1, hits give low values",1
same,normalized growth,"S. cerevisiae deletion strains, locus YNL153C, strain GIM3, hits give low values",1.03
same,normalized growth,"S. cerevisiae deletion strains, locus YNL183C, strain NPR1, hits give low values",0.507 (active)
same,normalized growth,"S. cerevisiae deletion strains, locus YNL209W, strain ssb2, hits give low values",0.988
same,normalized growth,"S. cerevisiae deletion strains, locus YNL233W, strain BNI4, hits give low values",1.02
same,normalized growth,"S. cerevisiae deletion strains, locus YNL248C, strain rpa49, hits give low values",0.963
same,normalized growth,"S. cerevisiae deletion strains, locus YNL250W, strain rad50, hits give low values",0.885 (active)
same,normalized growth,"S. cerevisiae deletion strains, locus YNL271C, strain bni1, hits give low values",0.942
same,normalized growth,"S. cerevisiae deletion strains, locus YNL298W, strain CLA4, hits give low values",0.91
same,normalized growth,"S. cerevisiae deletion strains, locus YNL307C, strain MCK1, hits give low values",0.963
same,normalized growth,"S. cerevisiae deletion strains, locus YNL322C, strain KRE1 (second series), hits give low values",0.895 (active)
same,normalized growth,"S. cerevisiae deletion strains, locus YNL322C, strain KRE1, hits give low values",1.01
same,normalized growth,"S. cerevisiae deletion strains, locus YNR049C, strain mso1, hits give low values",0.988
same,normalized growth,"S. cerevisiae deletion strains, locus YNR052C, strain pop2, hits give low values",0.97
same,normalized growth,"S. cerevisiae deletion strains, locus YOL006C, strain TOP1, hits give low values",1.07
same,normalized growth,"S. cerevisiae deletion strains, locus YOL012C, strain htz1",0.756
same,normalized growth,"S. cerevisiae deletion strains, locus YOL147C, strain pex11, hits give low values",0.974
same,normalized growth,"S. cerevisiae deletion strains, locus YOR001W, strain rrp6, hits give low values",1
same,normalized growth,"S. cerevisiae deletion strains, locus YOR061W, strain CKA2, hits give low values",1
same,normalized growth,"S. cerevisiae deletion strains, locus YOR069W, strain VPS5, hits give low values",1.01
same,normalized growth,"S. cerevisiae deletion strains, locus YOR070C, strain gyp1, hits give low values",0.981
same,normalized growth,"S. cerevisiae deletion strains, locus YOR080W, strain dia2, hits give low values",1
same,normalized growth,"S. cerevisiae deletion strains, locus YOR083W, strain WHI5, hits give low values",0.898
same,normalized growth,"S. cerevisiae deletion strains, locus YOR106W, strain vam3, hits give low values",0.925
same,normalized growth,"S. cerevisiae deletion strains, locus YOR136W, strain idh2, hits give low values",0.963
same,normalized growth,"S. cerevisiae deletion strains, locus YOR144C, strain elg1, hits give low values",0.98
same,normalized growth,"S. cerevisiae deletion strains, locus YOR184W, strain ser1, hits give low values",0.986
same,normalized growth,"S. cerevisiae deletion strains, locus YOR231W, strain MKK1, hits give low values",0.212 (active)
same,normalized growth,"S. cerevisiae deletion strains, locus YOR265W, strain rbl2, hits give low values",0.993
same,normalized growth,"S. cerevisiae deletion strains, locus YOR270C, strain vph1, hits give low values",0.999
same,normalized growth,"S. cerevisiae deletion strains, locus YOR290C, strain snf2, hits give low values",0.95
same,normalized growth,"S. cerevisiae deletion strains, locus YOR316C, strain cot1, hits give low values",0.989
same,normalized growth,"S. cerevisiae deletion strains, locus YPL051W, strain arl3, hits give low values",0.953
same,normalized growth,"S. cerevisiae deletion strains, locus YPL055C, strain LGE1, hits give low values",1.04
same,normalized growth,"S. cerevisiae deletion strains, locus YPL078C, strain atp4, hits give low values",0.946
same,normalized growth,"S. cerevisiae deletion strains, locus YPL106C, strain sse1, hits give low values",0.938
same,normalized growth,"S. cerevisiae deletion strains, locus YPL240C, strain hsp82, hits give low values",1
same,normalized growth,"S. cerevisiae deletion strains, locus YPL241C, strain CIN2, hits give low values",1.01
same,normalized growth,"S. cerevisiae deletion strains, locus YPL256C, strain CLN2, hits give low values",0.238 (active)
same,normalized growth,"S. cerevisiae deletion strains, locus YPR119W, strain clb2, hits give low values",0.993
same,normalized growth,"S. cerevisiae deletion strains, locus YPR141C, strain kar3, hits give low values",0.967
same,normalized growth,"S. cerevisiae deletion strains, locus YPR163C, strain tif3, hits give low values",0.981
same,normalized growth,"S. cerevisiae deletion strains, locus YPR167C, strain met16, hits give low values",0.995
same,normalized growth,"S. cerevisiae deletion strains, strain wtn01, hits give low values",0.998
same,normalized growth,"S. cerevisiae strains, strain wild type, hits give low values",0.995
